PKA kinase inh: blocks human protein kinase A activity. PKA Kemptide phosphorylation, Kinase-Glo ATP luminescence. AID 524. inhibition, % at 6 µM. P17612. 0.1% of 65,000 active;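 active = inhibition above the screen-wide mean inhibition plus 3 SD, cut at about 21% in these data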
ROCK2 inh: inhibitors of human Rho kinase 2 | 0.35% of 60,000 active | O75116 | inhibition, % at 6 µM | purified ROCK2, Kinase-Glo ATP depletion luminescence;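 active = inhibition above the screen-wide mean inhibition plus 3 SD, cut at about 18% in these data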;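 note: plate controls were DMSO wells for no effect and Y-27632 control wells after no-enzyme background subtraction for full effect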
D1 mod: D1 dopamine receptor (human) allosteric modulation; B-score at 10 µM; P21728; HEK293 D1, CRE-luciferase, dopamine EC30 potentiation; actives deviate in either direction; 5.9% of 58,000 active;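 active = luminescence count or its row- and column-corrected plate score outside the 99.7% band of the plate's sample wells, on either side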
Target sequence (P21728 whole entry, looked up): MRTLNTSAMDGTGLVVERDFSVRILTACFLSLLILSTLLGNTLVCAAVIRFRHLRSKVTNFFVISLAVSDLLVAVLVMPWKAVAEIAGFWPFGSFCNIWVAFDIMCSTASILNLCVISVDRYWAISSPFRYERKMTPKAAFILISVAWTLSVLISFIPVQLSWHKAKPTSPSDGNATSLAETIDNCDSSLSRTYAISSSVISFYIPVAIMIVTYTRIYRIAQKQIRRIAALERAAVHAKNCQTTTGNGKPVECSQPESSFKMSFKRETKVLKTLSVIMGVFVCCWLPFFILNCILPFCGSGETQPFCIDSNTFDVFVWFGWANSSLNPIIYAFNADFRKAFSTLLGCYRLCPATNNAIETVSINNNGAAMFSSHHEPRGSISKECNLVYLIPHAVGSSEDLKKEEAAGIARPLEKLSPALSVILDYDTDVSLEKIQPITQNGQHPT
DAT uptake mod: changed human dopamine transporter uptake under cocaine IC80; LLC-PK1 hDAT cells, [14C]-dopamine uptake with cocaine IC80; actives deviate in either direction; B-score at 10 µM; 1.3% of 110,000 active; AID 449768;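 active = Z score or B-score, a plate-position-corrected score, falls beyond the plate's 99.7% confidence bounds, in either direction; inactive = both scores lie inside the 99.7% bounds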;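 note: scored against the spread of the other compound wells on the same plate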
* marks the source's active call; other numbers are inactive results; . = not tested or not shown; ! = not confirmed by another sample. Many of the other results were omitted from the sample, so hits are more common in it than they were.

SMILES | PKA kinase inh | ROCK2 inh | D1 mod | DAT uptake mod
O=C(OC1CCCCC1)c1ccc2c(c1)C1C=CCC1C(C(=O)O)N2 (stereo not given) | 1 | -4 | . | .
CC(=O)c1c(C)[nH]c(C(=O)OCC(=O)N2CCc3ccccc32)c1C | . | . | . | -2.6*
CN1C(=S)SC(/[N+]([O-])=C\c2ccco2)C1(C)C (stereo not given) | 4 | 8 | -5.8* | 0.4
C=CCn1c(SCc2cc(=O)n3ccsc3n2)nc2sc(C)c(C)c2c1=O | -5 | -2 | 4* | -1.2
Cn1c(=O)[nH]c(=O)c2c1nc(N1CCN(c3ccccc3)CC1)n2CCSc1ncccn1 | -4 | -1 | -4.2* | 0.91
CC1CCc2c(sc3ncnc(NCCN4CCOCC4)c23)C1 (stereo not given) | 4 | 2 | . | -0.22
CCOC(=O)c1sc2ccc(S(=O)(=O)N3CCCCC3)cc2c1N | -7 | . | 1.5 | -0.04
C/C=C/C=[N+](\[O-])C(C)/C(=N/O)c1ccc(F)cc1 (stereo not given) | 10 | 2 | -5.7* | -0.0047
CCCCOC(=O)Nc1cc(C(=O)OC)ccc1C(=O)OC | 1 | 2 | -7* | 1.7
Cc1onc(-c2c(F)cccc2Cl)c1C(=O)N1CCc2ccccc2C1 | 8 | 2 | -3.5* | 0.3
COc1ccc(NC(=O)[C@@H]2CC=C[C@@H]3CCN(C4CCCCC4)C(=O)[C@@H]32)cc1 | . | . | . | 1.5
c1ccc(OCCCc2nc(-c3ccncc3)no2)cc1 | 12 | 18* | 0.098 | 0.17
Cc1ccccc1NC(=O)Cn1c(C)nc2ccc(NC(=O)C3CC3)cc2c1=O | 10 | 19* | -0.36 | 0.38
CCO[C@H]1OC(C(=O)N2CCN(Cc3ccc4c(c3)OCO4)CC2)=C[C@@H](c2ccc(C(F)(F)F)cc2)[C@@H]1CCCO | . | . | . | -0.53
Cc1cccn2c(=O)c3cc(C#N)c(=NC(=O)c4ccncc4)n(CCCOC(C)C)c3nc12 | 10 | 4 | -0.15 | 2.4*
CN1CCN(C(=O)c2cc3nc(-c4ccc(Cl)cc4)cc(C(F)(F)F)n3n2)CC1 | 1 | -1 | -3.7* | 0.48
O=C(c1cc(-c2cccc(O)c2)on1)N1CCOCC1 | -7 | -1 | -5* | -0.35
COC(=O)c1ccc(-n2nnnc2SCC(=O)N2CCCCC2)cc1 | 10 | 3 | 2.7 | -0.17
CC1CCCC(NC(=O)COC(=O)c2cc(S(=O)(=O)N3CCCCC3)ccc2N2CCOCC2)C1C (stereo not given) | . | . | . | -1.9
Cc1ccc(N2CC3=C(C2=O)C(c2ccccc2)NC(=O)N3C)cc1 (stereo not given) | . | . | . | -1.5*
COc1ccc(NC(=O)c2ccco2)cc1NC(=O)c1cccs1 | 5 | 2 | -0.03 | 1.8*
Cc1ccc(CNc2ccc3c(c2)OCO3)cc1 | 2 | -8 | -5* | 0.066
COC(=O)c1sc(NC(=O)c2cc3c(s2)CCCC3)nc1C | -1 | 2 | -2.1 | -0.28
NC1=NC[C@H](c2ccccc2)N1CCc1cccc(F)c1 | . | . | . | 1.5
C/C(Cl)=C/Cn1c(SCC(C)C)nc2c1c(=O)[nH]c(=O)n2C | 3 | 1 | 14* | 0.23
SMILES | PKA kinase inh | ROCK2 inh | D1 mod | DAT uptake mod
CC(CC1C(C#N)=C(N)SC(N)=C1C#N)c1ccccc1 (stereo not given) | 9 | 7 | 0.17 | 0.39
CCn1c2ccccc2c2nnc(SCC(=O)Nc3c(C)n(C)n(-c4ccccc4)c3=O)nc21 | . | . | . | 2.6
COc1ccccc1OCC(=O)Nc1ccc(S(=O)(=O)NC(C)=O)cc1 | 9 | 5 | -1.1 | -0.31
Cc1ccc(S(=O)(=O)NC(C)(C)CSc2nnc(Nc3ccccc3)s2)cc1 | . | . | . | -8.1*
Cc1ccc(-c2nnc(SCC(=O)N3CCOCC3)nc2-c2ccc(C)cc2)cc1 | . | . | . | 0.48
CC1CC(NC(=O)C2(C)CC2(Cl)Cl)CC(C)(C)C1 (stereo not given) | . | . | . | -0.099
COc1cccc(N2CC(O)=C(c3nc4ccccc4c(=O)[nH]3)C2=N)c1 | 8 | . | . | 0.26
COC(=O)CNc1c(-c2ccccn2)nc2ccc(Br)cn12 | -4 | . | -1.7 | -7.2*
O=C(c1ccco1)N1CCN(C(=O)c2ccc(COc3ccc4c(c3)CCC4)o2)CC1 | . | . | . | 3.7*
CCCN1Cc2cccc(C(=O)Nc3ccc(C)cc3)c2C1=O | . | . | . | -8*
CCN(CCCNC(=O)C1CCCN(S(=O)(=O)c2cnc[nH]2)C1)c1ccccc1 (stereo not given) | -10 | 2 | -0.099 | 0.34
CC1Cc2ccccc2N1C(=O)CSCC(=O)O (stereo not given) | 13 | 7 | -0.28 | 0.64*
c1ccc2nc(-c3nc4ccccc4[nH]3)ccc2c1 | -24 | -25 | -4.8* | -0.37
CCc1nnc(NC(=O)[C@@H](NC(=O)c2cccc(S(=O)(=O)N(CC)CC)c2)C(C)C)s1 | . | . | . | 0.86
Cc1ccc2c(c1)-c1cc(C)nn1C(c1sccc1C)N2 (stereo not given) | 7 | 4 | 2.2 | -0.086
CC(C)C(=O)Nc1ccc(-c2nc3cccnc3o2)cc1 | -1 | 1 | -3.2* | -0.68
CC(=O)OC1COC(OC2C(O)C(C)OC(OC3C(OC4CCC5(C)C(CCC6(C)C5CC=C5C7CC(C)(C)CCC7(C(=O)O)CCC56C)C4(C)CO)OCC(O)C3O)C2O)C(O)C1OC(C)=O (stereo not given) | . | . | . | -10*
Fc1ccccc1N1CCN(CCCNc2ccc3nncn3n2)CC1 | 2 | 1 | -6.1* | -0.66
C=CCc1c(C)nc(SC)nc1Nc1ccccc1 | . | . | . | 0.81
COC(=O)c1sccc1NC(=O)c1ccc(Cl)s1 | -2 | 0 | 1.7 | 0.1
NC(=O)C1=C[C@@H](c2csc3ccccc23)C[C@@H](OCCCCO)O1 | . | . | . | 0.0027
Cc1ccc(NC(=O)CSc2nc3nc(C)cc(C)c3c(=O)[nH]2)cc1 | 9 | . | 3.9* | 0.23
CC1(C)OC(=O)N(CCc2ccccc2)C1(C)O (stereo not given) | -1 | 3 | -4.6 | -0.053
O=C(c1ccccn1)N(Cc1cc2ccccc2[nH]c1=O)C1CCCCC1 | 12 | 5 | 0.27 | 2.9*
C=CCNC(=O)N1C2=NC(C(=O)OC)=C(C(=O)OC)[C@@H]3N(Cc4ccccc4)c4ccccc4[C@]23C[C@H]1C(=O)OC | . | . | . | 0.11
SMILES | PKA kinase inh | ROCK2 inh | D1 mod | DAT uptake mod
S=C1NC[C@H](Cc2ccccc2)N1CCc1cccc2ccccc12 | . | . | . | 0.017
Cn1c(NC(=O)c2cc(Br)ccc2Cl)cc(=O)n(C)c1=O | 8 | 4 | 0.18 | -0.37
CC(C)(C)N1C(=O)Cc2c1nc(N)c1c(N)nc(N3CCCCC3CO)c(C#N)c21 (stereo not given) | 6 | 2 | -0.24 | -4.2*
N#C/C(=N\O)c1nc(-c2ccccc2)cs1 | 0 | -9 | . | -5.2*!
COc1ccccc1N1CCN(CC(O)c2ccc3cc[nH]c3c2)CC1 (stereo not given) | -10 | -1 | -2.6* | -1.2
c1c2c(cc3sc(N4CCOCC4)nc13)OCCO2 | -1 | -16 | -4.9* | 0.25
Cn1c(SCC(=O)N2CCCc3ccccc32)nnc1-c1c[nH]c2ccccc12 | 6 | 10 | -0.4 | 3.6*
CCCCN(C)C(=O)C1CCC(=O)N(c2cc(OC)c(OC)c(OC)c2)C1c1ccc(OC)cc1 (stereo not given) | 4 | . | -0.86 | -8.4*
CC1=NC(C(F)(F)F)(C(F)(F)F)C(C#N)=C(C)N1 | -1 | 2 | 0.15 | -3.8*
COc1ccc(OC)c(C2=NOC(C(=O)NCc3ccco3)C2)c1 (stereo not given) | . | . | . | -1.5
c1ccc(Cn2cc(CNc3ccccc3)nn2)cc1 | . | . | . | 0.55
CCC(=O)N1CCN(c2cc(C)ccc2C)CC1 | 3 | 2 | 1.1 | -0.61
CCOC(=O)Cc1[nH]nc2c1C(c1ccoc1)C(C#N)=C(N)O2 (stereo not given) | 2 | 2 | -0.09 | 0.19

Bioassay records deposited in PubChem BioAssay by several laboratories.
